Data on 20 compounds can be found in PubChem BioAssay (NCI).

This is part of a sample that, as a whole, favours compounds with a hit. Of some 79,000 tested, about 15% had one in any assay. Unmarked numbers belong to inactive results. Activity calls are given as the source filed them. No stated cut-off is given here; in the data, active means growth inhibition above about 70%; inactive means the rest.

Assay [1] is described as follows: NCI Yeast Anticancer Drug Screen. Data for the rad50 strain (AID 155).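 Further: 0% = growth of vehicle-only cultures of the same strain.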 Conditions: S. cerevisiae rad50 strain growth inhibition, active compounds read high; at 50.0 µM unless noted. Put shortly:
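DNA repair mutant yeast, compound exposure, growth read-out; inhibition is taken relative to vehicle.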

The nature of assay [2]: NCI Yeast Anticancer Drug Screen. Data for the mec2-1 strain (AID 157). Conditions: S. cerevisiae mec2-1 strain, active compounds read high; at 50.0 µM unless noted. The method, boiled down: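 Each compound was tested on mec2-1 yeast, a strain altered in DNA damage repair or cell cycle control. Growth inhibition is reported relative to vehicle.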
Assay [3] in a line: NCI Yeast Anticancer Drug Screen. Data for the sgs1 mgt1 strain (AID 161).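 Further: 0% = growth of cultures given vehicle only.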 Conditions: S. cerevisiae sgs1 mgt1 strain, active compounds read high; at 50.0 µM unless noted. The method, boiled down:
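Genetically altered yeast, compound exposure, growth inhibition relative to vehicle.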

A short description of assay [4]: NCI Yeast Anticancer Drug Screen. Data for the cln2 rad14 strain (AID 165).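 Further: 0% = growth equal to vehicle treated cultures.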 Conditions: S. cerevisiae cln2 rad14 strain, active compounds read high; at 50.0 µM unless noted. Put shortly: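 Test compounds were added to cln2 rad14 yeast cultures; inhibition of growth was then determined by comparison with vehicle treatment.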
Assay [5] in a line: NCI Yeast Anticancer Drug Screen. Data for the bub3 strain (AID 167). Conditions: S. cerevisiae bub3 mutant strain, active compounds read high; at 50.0 µM unless noted. Put shortly: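 In this screen, a yeast mutant lacking normal mitotic checkpoint function is challenged with compound. Relative growth versus vehicle gives the inhibition value.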
Assay [6] is described as follows: NCI Yeast Anticancer Drug Screen. Data for the mlh1 rad18 strain (AID 175). Conditions: S. cerevisiae mlh1 rad18 strain growth inhibition, active compounds read high; at 50.0 µM unless noted. The method, boiled down:
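Inhibition values reflect reduced growth of mutant yeast versus vehicle-treated controls following compound exposure; the mutations affect DNA damage repair.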

Turning to `CC(=O)Oc1cc(C)c(OC(C)=O)c2ccccc12`, the growth inhibition in assay [1] was -6.6%; in assay [2], 17.7%; in assay [3] it was 4.45%; in assay [4] it was -1.3%; in assay [5], 10.3%; in assay [6] it was 4.1%.
On to `COc1nc(NC2OC(CO)C(O)C(O)C2O)c(I)c(=O)[nH]1` (stereo not given), for which the growth inhibition is 5.3% in assay [1]; -3.4% in assay [2]; 2% in assay [3]; -6.25% in assay [4]; -4.75% in assay [5]; 21.8% in assay [6].
As for `CSc1ccc(C)cc1`, the growth inhibition in assay [1] was 30.6%; in assay [2] it was -15.2%; in assay [3] it was -24.5%; in assay [4] it was -21.6%; in assay [5] it was -9.35%; in assay [6], 26.7%.
With `CCOc1cc2c(cc1C(C)c1ccc(O)cc1)OCO2` (stereo not given), the growth inhibition in assay [1] was 99.5% (active); in assay [2], 99.7% (active); in assay [3] it was 99.7% (active); in assay [4] it was 99.7% (active); in assay [5], 99.5% (active); in assay [6], 99.5% (active).
Take `CCOC=Nc1ccc(-n2cnc3c(Cl)ncnc32)cc1C`: the growth inhibition in assay [1] was 1.1%; in assay [2], -4.45%; in assay [3], -16.6%; in assay [4], -6.2%; in assay [5], -1%; in assay [6] it was -17.2%.
`COC(=O)OCCOC(=O)OC`: the growth inhibition in assay [1] is 3.15%; in assay [2], 1.5%; in assay [3], -8.45%; in assay [4], 18.1%; in assay [5], 15.3%; in assay [6] it was 9.5%.
`CC[N+](CC)(CC)CCOC(=O)c1cc(OC)c(OC)c(OC)c1`: the growth inhibition is -16.4% in assay [1]; -20.4% in assay [2]; -2.35% in assay [3]; 15.4% in assay [4]; 4.1% in assay [5]; -0.6% in assay [6].
With `O=C(OCC1OCOC2C(COC(=O)c3ccccc3)OCOC12)c1ccccc1` (stereo not given), the growth inhibition in assay [1] is 9.05%; in assay [2], 4.35%; in assay [3] it was 8.05%; in assay [4] it was 4.8%; in assay [5] it was 13.7%; in assay [6], 15.7%.
On to `CC1=NN(C(=O)c2ccccc2O)C(=O)/C1=C/c1ccccc1O`, for which the growth inhibition is -29.1% in assay [1]; -11.8% in assay [2]; -14.8% in assay [3]; -9.7% in assay [4]; -39.5% in assay [5]; -24.6% in assay [6].
As for `Nc1ccc(S(=O)(=O)CCCl)cc1`, the growth inhibition in assay [1] is 8.7%; in assay [2] it was 0.95%; in assay [3], 18.5%; in assay [4], 22.2%; in assay [5], 13.7%; in assay [6], 11.6%.
For the compound `OCC1=CC(O)C2C=COC(OC3OC(CO)C(O)C(O)C3O)C12` (stereo not given), the growth inhibition in assay [1] was -15.9%; in assay [2] it was -24.6%; in assay [3], -19.1%; in assay [4], -6.45%; in assay [5] it was -32%; in assay [6] it was -31.1%.
For `O=C(CSc1n[nH]c(=S)c2nc[nH]c12)c1ccc(Br)cc1`, the growth inhibition was 11.7% in assay [1]; -0.2% in assay [2]; 21.6% in assay [3]; 33.1% in assay [4]; -0.4% in assay [5]; -8.65% in assay [6].
Consider `Cc1cc(O)c(C)c(C)c1O`, for which the growth inhibition in assay [1] is -4.1%; in assay [2] it was -12.6%; in assay [3], -6.95%; in assay [4], -12.4%; in assay [5], 4%; in assay [6], 8.85%.
For the compound `O=C(O)c1nc2cn1/C=C\C=NCC1=CN3C=CC=NC3(C(=O)O)N1C2` (stereo not given), the growth inhibition in assay [1] is -14.6%; in assay [2], -2.95%; in assay [3] it was -12.4%; in assay [4] it was -43.2%; in assay [5], 1.05%; in assay [6], -18.9%.
On to `N#CC1CCC[N-]C1.N#CC1CCC[N-]C1.[Cl][Pt+2][Cl]` (stereo not given), for which the growth inhibition was 50.6% in assay [1]; 4.75% in assay [2]; 32.4% in assay [3]; 21.1% in assay [4]; 4.3% in assay [5]; 42.4% in assay [6].
As to `COC1OC2COC(C)(C)OC2C2OC(C)(C)OC12` (stereo not given), the growth inhibition in assay [1] was 1.15%; in assay [2] it was 5.35%; in assay [3] it was 6.45%; in assay [4] it was -6.25%; in assay [5] it was -18.4%; in assay [6], 16.3%.
Regarding `[O-]c1nn(-c2ccccc2)n[n+]1-c1ccccc1`, the growth inhibition in assay [1] is -2.4%; in assay [2] it was -12.4%; in assay [3] it was -0.55%; in assay [4], -25%; in assay [5], -10.8%; in assay [6], -10%.
Take `Cc1ccc2c(ccc3nc(N)nc(N)c32)c1`: the growth inhibition in assay [1] was -0.4%; in assay [2], 11.5%; in assay [3] it was -5.55%; in assay [4] it was -42.9%; in assay [5], -47.3%; in assay [6] it was -2.65%.
On to `O=Cc1ccc(N2CCOCC2)cc1`, for which the growth inhibition in assay [1] was 9.2%; in assay [2], -2.1%; in assay [3], -11.2%; in assay [4], -29.6%; in assay [5] it was -18.9%; in assay [6], 1.95%.
Consider `CCCCn1cnc2c(SC)ncnc21`, for which the growth inhibition in assay [1] was -8.1%; in assay [2], -23.9%; in assay [3], -18.4%; in assay [4] it was -0.35%; in assay [5], -32.8%; in assay [6], -3.65%.
